Pf growth 96h: P. falciparum growth inhibition at 96 hour, primary screen for plastid delayed-death inhibitors; Potency, µM (doses to about 28.7 µM), without a hit: at the highest dose activity change, negative = inhibition, most hits filed as inhibitors; P. falciparum luciferase reporter growth, 96 h; 320,000 compounds, 6.9% hits; active means well fitted inhibition curve with a large enough effect; inconclusive means small, poorly fitted or top-dose-only effect, or another doubt; inactive means no such curve, though single readings can be large or run the other way; further: potency means the concentration at half of the fitted maximal effect; on the % scale 0 is the no-effect control and ±100 the full control effect
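P. falciparum expressing integrated firefly luciferase, in erythrocytes at 2% hematocrit, 0.05% parasitemia, incubated with compounds 96 h at 37 C, 5% CO2. Growth inhibition read as loss of luminescence; two-generation exposure targets delayed-death apicoplast inhibitors.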
CHX counter: counter-screen hit for Shiga toxin inhibitors, cycloheximide. cell reporter, cycloheximide protein synthesis inhibition counterscreen. AID 2314. max response, %. 300,000 compounds, 12% hits; in the data active means max response mostly above about 13%, no sharp cut-off; inactive means mostly below about 14%; further: read at 38.3 µM for the half of the compounds with a filed dose; 0% is about no effect
Pf growth 48h: P. falciparum growth inhibition at 48 hours (one generation); 310,000 compounds, 5.9% hits; Potency, µM (series often up to 28.7 µM), for inactives: top-dose activity change, negative = inhibition, hits mostly inhibitors; P. falciparum luciferase growth in erythrocytes, 48 h; AID 504832; active means well fitted inhibition curve with a large enough effect; inconclusive means small, poorly fitted or top-dose-only effect, or another doubt; inactive means no such curve, though single readings can be large or run the other way; further: potency means the concentration at half of the fitted maximal effect; on the % scale 0 is the no-effect control and ±100 the full control effect
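Firefly luciferase activity from engineered P. falciparum reports growth; inhibitors lower the luminescent signal. Cultures contained 2% hematocrit erythrocytes at 0.1% final parasitemia.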
Shiga toxin inh: Shiga toxin inhibition; Vero cells, Shiga toxin protein synthesis inhibition reporter; inhibition, % at 38.7 µM; 290,000 compounds, 9.2% hits; AID 2315; in the data active means inhibition mostly above about 28%, no sharp cut-off; inactive means mostly below about 43%; further: 0% is about no effect
NS1 inh: inhibitors of influenza NS1 protein function; Potency, µM (series often up to 46.1 µM), for inactives: at the top dose activity, positive = more growth; 270,000 compounds, 0.4% hits; AID 2326; further: potency means the concentration at half of the fitted maximal effect; actives are rising curves; nearly all actives have a fitted effect of over 50% in size
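A cell-based growth assay was used: compounds that relieve NS1-induced slow growth of budding yeast raise OD600. Assay medium was yeast nitrogen base with ammonium sulphate and -URA supplement, pH 6.0, with 2% galactose.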
SARS PLP yeast: inhibitors of SARS-CoV papain-like protease in yeast; S. cerevisiae expressing SARS-CoV PLpro, growth rescue; Potency, µM (top dose mostly 32.9 µM), for inactives: at the highest dose activity, positive = growth rescue, hits mostly activators; 330,000 compounds, 0.19% hits; AID 485353; further: potency means the concentration at half of the fitted maximal effect; 0% is about no effect; nearly all actives have a fitted effect of over 55% in size
The depositor's hits bear a star; i = inactive; u = inconclusive; x = not tested or not shown; + = active, no number; ! = not active in a repeat; [ ] = remark or other dose. In the library only some 21% were active in any assay of this set; here they are far more common. Unless noted, the call rests on the fitted dose curve.

SMILES	Pf growth 96h	CHX counter	Pf growth 48h	Shiga toxin inh	NS1 inh	SARS PLP yeast
CN(C(=O)COc1cc(C(F)(F)F)nn1C)c1ccccc1	0%	-2	8%	15	1%	0%
CNC(=O)c1ccc(Nc2nnc(-c3ccc(C)c(S(=O)(=O)NCC4CCCO4)c3)c3ccccc23)cc1 (stereo not drawn)	u	-1	5.2µM*	-9	-17%	10%
CC(C)COC(=O)/C(C#N)=C/c1c[nH]c2ccccc12	18%	18*	11%	43	-1%	6%
Cc1ccc(NC(=O)COC(=O)CC2CCCC2)cc1Cl	3%	5	29%	2	x	-1%
CC1Cc2cc(S(=O)(=O)NCc3ccccc3)ccc2N1C(=O)C1CCC1 (stereo not drawn)	u	-2	-5%	8	6%	1%
C=C(C)CNC(=S)Nc1cccc2cnccc12	-17%	0	6%	13	-3%	-13%
COc1ccc(N(CC(=O)NCCSCc2ccco2)S(=O)(=O)c2ccccc2)cc1OC	12µM*	-2	-21%	17	16%	-2%
CCN(CC)S(=O)(=O)c1ccc(=O)n(CC(=O)N2CCCc3cc(C)ccc32)c1	u	x	u	x	x	1%[6.58 µM]
Cc1c(C(=O)N(C)C)c2ccc(Cl)cc2n1O	-6%	-1	-7%	4	-1%	15%
CC1(C)C(C=C(Cl)Cl)C1C(=O)N1CCN(c2ccccc2)CC1 (stereo not drawn)	x	1	u	-8	-32%	-12%
COc1ccc(C(=O)N2CCC(C(=O)c3ccc(F)cc3)CC2)cc1	8%	-3	-10%	-11	-24%	u
CCN(CC(=O)Nc1c(F)cccc1F)C(=O)C1CC(=O)N(c2ccc3c(c2)OCCO3)C1 (stereo not drawn)	14%	x	u	x	x	0%
O=C(CC1CCCC1)Nc1ccc2c(c1)CCC2	117%	29*	104%	51*	-7%	2%
COc1cc(CN2CCCCC2)ccc1OCc1ccccc1	u	32*	16%	56*	14%	2%
Cc1ccc(NC(=O)NNC(=O)c2cc3ccccc3cc2O)cc1	0%	-1	25%	-4	4%	0%
COc1cc2c(cc1NC(=O)C(C)NCc1ccccc1)oc1ccccc12 (stereo not drawn)	u	64*	u	76*	-46%	-52%
CC(C)(C)C(=O)NNC(=O)COc1ccc2ccccc2c1Br	2.3µM*	-3	6%	10	-4%	1%
CN(CC(=O)Nc1ccccc1Br)C(=O)CNC(=O)c1ccc(Oc2ccccc2)cc1	-11%	60*	u	55*	5%	6%
CSCCC(NC(=O)c1cccc(C)c1)C(=O)OCC(=O)Nc1c(C)nn(-c2ccccc2)c1C (stereo not drawn)	49%	x	9%	x	x	2%
Cn1ccnc1SCc1ccc([N+](=O)[O-])cc1	u	-3	1%	-5	-3%	5%
CCSc1nnc(-c2ccc(Cl)cc2Cl)o1	-5%	57*	x	85*	-16%	-3%
CCOc1ccc(-c2nc(C#N)c(NC3CC3)o2)cc1	0%	42*	64%	117*	9%	-4%
COC(=O)c1ccc(C)c(NC(=O)C(CCSC)NC(=O)c2cc(OC)c(OC)c(OC)c2)c1 (stereo not drawn)	-15%	1	-20%	-7	6%	1%
COc1ccccc1C1CC(=O)Oc2cc(OC)c(OC)c(OC)c21 (stereo not drawn)	x	0	x	i	x	5%
O=c1[nH]c(/C=C/c2ccccc2Cl)nc2ccccc12	u	40*	x	106*	-4%	7%
SMILES	Pf growth 96h	CHX counter	Pf growth 48h	Shiga toxin inh	NS1 inh	SARS PLP yeast
CCN(CC)CCNc1nc(SC)nc2sc3c(c12)CCN(C)C3	u	-1	u	-6	5%	0%
Cc1cccc2cc(C(c3nnnn3CC3CCCO3)N3CCCc4ccccc43)c(=O)[nH]c12 (stereo not drawn)	-19%	-3	9.3µM*	30	0%	0%
Cc1nc2sccn2c(=O)c1S(=O)(=O)NCc1ccccc1	62%	-1	23%	-2	0%	0%
CC(SC1=Nc2ccccc2C2CC=NN12)C(=O)NC1(C#N)CCCCC1 (stereo not drawn)	8.3µM*	x	u	x	x	0%
COC1=C(OC)C(=O)C(CCCCCCCCCCO)=C(C)C1=O	6µM*	-7	u	6	x	-17%
CCCCn1c(SCC(=O)Nc2cc(C)[nH]n2)nc2ccsc2c1=O	6%	-4	12%	-27	-16%	-4%
N#CCC(=O)Nc1ccc(C(=O)OCC(=O)NNC(=O)c2cccs2)cc1	32%	x	7%	x	x	-1%
Cc1cccc(N=Nc2ccc(O)c3ncccc23)c1	u	46*	1.9µM*	+	-72%	x
NS(=O)(=O)c1ccc(CNS(=O)(=O)c2ccc3ccccc3c2)cc1	u	2	12%	-32	15%	-8%
CCCn1cnc2cc(NCc3cccc(OC)c3)ccc21	x	24*	u	35*	-14%	-9%
O=C(CSc1ncccn1)N1CCCc2ccccc21	u	11*	45%	28	x	2%
COc1cc(C=Nc2c(C)cc(C)cc2C)ccc1OC(C)=O	-2%	2	5%	-12	-3%	13%
c1ccc(CN2CCN(c3ncnc4nc[nH]c34)CC2)cc1	10%	-1	2%	-3	-3%	0%
O=C1CCn2nc(-c3ccc(Cl)cc3)cc2N1	u	44*	122%	79*	-21%	-13%
Cn1c(=S)[nH]c2cccnc21	8.3µM*	1	15%	-9	6%	-4%
O=C(O)c1ccc2c(c1)ncn2C1CCCC1	-22%	48*	101%	114*	x	5%
COc1cccc(-c2nnc3sc(-c4ccc(Cl)cc4)nn23)c1	-10%	-6	6%	-22	1%	-1%
O=C(CN1CCCC1)Nc1ccc(-c2nc3cc(NC(=O)CN4CCCC4)ccc3o2)cc1	u	33*	2.3µM*	73*	-6%[9.22 µM]	4%
Cc1ccc(C(=O)NC(c2ccccc2)C(Cl)Cl)cc1 (stereo not drawn)	u	15*	0%	49	-12%	-2%
Cc1nn(CCCC(=O)Nc2cc(Oc3ccccc3)cc([N+](=O)[O-])c2)c(C)c1[N+](=O)[O-]	53%	-1	-13%	-9	20%	-22%
CCc1noc(C)c1C(=O)N1CCCC1	u	1	12%	-6	8%	-5%
COC(=O)C1=CN(C(C)c2ccccc2)C=C(C(=O)OC)C1c1cc(OC)c(OC)c(OC)c1 (stereo not drawn)	33%	8	1.5µM*	-1	17%	0%

Compound activity from PubChem BioAssay.
